From PubChem
PTEN del growth: suppresses growth of cells with PTEN deletion | HCT116 PTEN-null viability, CellTiter-Glo, 60 h; active compounds read low | viability, % at 10 µM | actives 1.2% (n = 140,000);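 active = viability at or below a set limit, 4 SD under the median of all tested compounds, cut at about 3.7% in these data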;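 also: PTEN knockout HCT116 line with beta catenin targeted HCT116 as companion control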
Lmaj promast: inhibitors of Leishmania major promastigote growth; Leishmania major promastigotes, resazurin fluorescence viability; inhibition, % at 10 µM; AID 1063; actives 9% (n = 200,000); in the data active = inhibition above about 50%;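 also: promastigotes grown with compound for 44 hours at 28 °C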
bCat KO growth: beta-catenin-lacking colon tumor cell growth suppression; HCT116 beta-catenin knockout viability, CellTiter-Glo, 60 h; active compounds read low; actives 1.5% (n = 140,000); viability, % at 10 µM;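 active = viability at or under a set limit, the compound median less 4 SD, cut at about 6% in these data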
Insulin prom up: MIN6 insulin promoter up-regulation | MIN6 insulin promoter-GFP reporter, high-content imaging; active compounds read high | z-score at 5 µM | actives 0.3% (n = 190,000) | AID 1625;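 active = z-score above 3 at 5 µM with at least 500 cells counted in the well; inconclusive = wells under 500 cells, flagged as cytotoxic or low count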
INS promoter inh: TRM-6 insulin promoter activity inhibition. TRM-6 cells (human fetal islet line), insulin promoter-eGFP reporter, imaging; reporter expression induced with tamoxifen. inhibition, % at 2 µM. actives 0.9% (n = 130,000). AID 1273;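 active = inhibition above the mean plus 3 SD, with well images judged a real hit on visual review, cut at about 60% in these data, passing the limit was not always enough; inconclusive = inhibition over the cutoff but images rejected on review; inactive = inhibition not above the cutoff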
Autophagy HCS: alters autophagy in cells. calls only at 10 µM (by protocol). actives 0.98% (n = 190,000). MEF GFP-LC3 puncta imaging; test concentration mostly 10 µM. AID 463193;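 active = percentage of spot-positive cells more than 3 SD above its plate mean, without a fluorescence outlier flag or 80% toxicity; inconclusive = no clear call, values can overlap the other calls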
Lmaj promast 1uM: L. major promastigote growth inhibition, 1 uM repeat. shares compounds with Lmaj promast. resazurin fluorescence, 48 h. inhibition, % at 1 µM. actives 13% (n = 1,100). AID 1258;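 active = inhibition above about 50% in both repeat tests, limit read from the data; inconclusive = one repeat under the set limit, the other over it; inactive = both repeats under the set limit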
Each line names hits and unclear results; the compound was inactive in the other large screens (follow-up assays come after a bar, where shown). Rows were chosen to be rich in hits. Some 9.6% of all compounds tested hit in one or more screens of this group.

CCCc1nc2oc3c(NCCN4CCOCC4)ncnc3c2c2c1CCCC2	none (no result: PTEN del growth, Lmaj promast, bCat KO growth, INS promoter inh, Autophagy HCS)
COC(=O)c1ccc(C)c(NS(=O)(=O)c2ccc(C)c([N+](=O)[O-])c2)c1	none
CCOC(=O)CC1C(=O)NCCN1Cc1ccc(OC)c(OC)c1 (configuration not stated)	none (no result: PTEN del growth, bCat KO growth)
Cc1nnc(NC(=O)c2ccc(S(=O)(=O)N3CCc4ccccc4C3)cc2)o1	none (no result: PTEN del growth, bCat KO growth, INS promoter inh)
Cc1cc(C)c(S(=O)(=O)N2CCN=C2c2ccccc2)cc1C	none (no result: Insulin prom up)
O=c1c2ccccc2nc(-c2ccccc2)n1CCN1CCOCC1	none (no result: INS promoter inh)
CCOC(=O)c1c(C)nc(SCC(N)=O)c(C#N)c1-c1ccccc1	none
CSc1nc(N(C)NC(=O)c2ccccc2)c2ccccc2n1	none
Fc1cccc(NC(=S)NCc2ccc(Cl)cc2)c1	Lmaj promast 70 | Lmaj promast 1uM inactive
CCOC(=O)N1CCN(c2nc(N(c3ccccc3)c3ccccc3)nc(-n3ccnc3)n2)CC1	none (no result: PTEN del growth, Lmaj promast, bCat KO growth, INS promoter inh, Autophagy HCS)
O=C(Nc1ccc(F)cc1F)N1CCCCC1c1cccnc1 (configuration not stated)	Lmaj promast 73.2 (no result: INS promoter inh) | Lmaj promast 1uM inactive
O=[N+]([O-])c1ccccc1/C=N/Nc1nccnc1Cl	none (no result: Insulin prom up)
COc1cc(CNCc2cccs2)ccc1OCc1ccccc1	Lmaj promast 99.3 (no result: INS promoter inh) | Lmaj promast 1uM 92.4
c1ccc(-c2nc3nonc3nc2-c2ccccc2)cc1	PTEN del growth 2.4, Lmaj promast 84.0, bCat KO growth 2.3 (no result: INS promoter inh) | Lmaj promast 1uM inactive
C[C@H]1CC[C@H]2C(=O)N3[C@H](c4ccccc4Br)[C@@H](C)CC[C@H]3C(=O)N2[C@@H]1c1ccccc1Br	PTEN del growth 3.0, Lmaj promast 100.0, bCat KO growth 2.3, Autophagy HCS active | Lmaj promast 1uM inactive
Cc1ccc(S(=O)(=O)NC(N)=NCCc2ccc(Cl)cc2)cc1C	Lmaj promast 51.5 | Lmaj promast 1uM inactive
CCCCCCc1cc2cc(C(=O)Nc3ccccc3)c(=O)oc2cc1O	PTEN del growth 1.7, Lmaj promast 86.2, bCat KO growth 1.5, Insulin prom up inconclusive | Lmaj promast 1uM inactive
CCn1cc(CNC(=S)Nc2cccc3ccccc23)cn1	none (no result: PTEN del growth, bCat KO growth, INS promoter inh)
O=C(O)c1nn(CCOc2cccc(Cl)c2)c(=O)c2ccccc12	none (no result: PTEN del growth, bCat KO growth, INS promoter inh)
Nc1c(-c2ccccc2)c(CN2CCOCC2)nn1-c1ccc(C(=O)O)cc1	Lmaj promast 65.7 | Lmaj promast 1uM inactive
O=C(Cc1cccs1)Nc1ccccc1-c1nc2ccccc2[nH]1	none (no result: PTEN del growth, Lmaj promast, bCat KO growth, INS promoter inh, Autophagy HCS)
Cc1nc(Oc2ccccc2)c2ccccc2n1	Lmaj promast 56.6 | Lmaj promast 1uM inactive
Nc1ccc(-c2nc3ccc(N)cc3[nH]2)cc1	none (no result: PTEN del growth, bCat KO growth, INS promoter inh)
O=C(O)Cc1ccc2sc(-c3ccccc3)nc2c1	Lmaj promast 72 | Lmaj promast 1uM inactive
COc1ccc(/C=N/NC(=O)CN(CCc2ccccc2)S(=O)(=O)c2ccc(NC(C)=O)cc2)cc1OC	none
Cc1ccc(-n2nc(-c3cccs3)cc2C(=O)NCC2CCCO2)c(C)c1 (configuration not stated)	Lmaj promast 92 | Lmaj promast 1uM inactive
CCN(Cc1cc2ccc(C)cc2[nH]c1=O)C(=O)c1cccnc1	none (no result: INS promoter inh)
COc1ccccc1CN1CCCC(C(=O)N2CCCCC2)C1 (configuration not stated)	none (no result: PTEN del growth, Lmaj promast, bCat KO growth, INS promoter inh, Autophagy HCS)
Nc1nc(N)c(C=Nc2ccc(Br)cc2)c(Nc2ccc(Br)cc2)n1	none (no result: PTEN del growth, Lmaj promast, bCat KO growth, INS promoter inh, Autophagy HCS)
COC(=O)CN(c1cccc(OC)c1)S(C)(=O)=O	none (no result: INS promoter inh)
CCc1nc2ccccc2c2nc3ccccc3n12	Lmaj promast 87 | Lmaj promast 1uM inactive
CCOC(=O)c1cnn(-c2nc(SC)nc3sc4c(c23)CCCC4)c1N	Lmaj promast 59.7 | Lmaj promast 1uM inactive
CCOCCCNC(=O)c1ccc2c(=O)n(Cc3ccc(OC)cc3)c(=O)[nH]c2c1	none (no result: PTEN del growth, bCat KO growth)
CCCNC(=O)OCCC12CC3CC(CC(C3)C1)C2	Lmaj promast 97, INS promoter inh 69 | Lmaj promast 1uM inactive
CCOC(=O)N1CCC(NC(=O)c2cnn3c(C(F)(F)F)cc(-c4cccc(OC)c4)nc23)CC1	none (no result: PTEN del growth, Lmaj promast, bCat KO growth, INS promoter inh, Autophagy HCS)
Cc1ccccc1-n1ncc2c([N+](=O)[O-])cc([N+](=O)[O-])cc21	Lmaj promast 100 | Lmaj promast 1uM 98
CCOC(=O)c1c(C)[nH]c(N=Nc2ccccc2C)c1C	Lmaj promast 72 | Lmaj promast 1uM inactive
COc1ccc(-n2nnnc2S(=O)(=O)CC(=O)N2CCCCC2)cc1	PTEN del growth 1.3, Lmaj promast 93, bCat KO growth 1.7 (no result: INS promoter inh) | Lmaj promast 1uM inactive
COC(=O)C[N+](C)(C)CC#Cc1ccccc1	Lmaj promast 52.9 | Lmaj promast 1uM inactive
Cc1cc(C(C)(C)C)cc(C)c1Cn1c2[n+](c3ccc(C(F)(F)F)cc31)CCCCC2	Lmaj promast 99.9 (no result: PTEN del growth, bCat KO growth, INS promoter inh) | Lmaj promast 1uM inactive
CCOC(=O)c1ccc(N2C(=O)c3n[nH]c(-c4ccco4)c3C2c2cccc([N+](=O)[O-])c2)cc1 (configuration not stated)	Lmaj promast 96 | Lmaj promast 1uM inactive
Nc1ccc(-c2nc3ccc(-c4nc5ccccc5o4)cc3[nH]2)cc1	Lmaj promast 76 | Lmaj promast 1uM inactive
O=[N+]([O-])c1ccc2c(c1)c(-c1ccccc1)nc1nncn12	Lmaj promast 56.2 (no result: PTEN del growth, bCat KO growth) | Lmaj promast 1uM inactive
CCOC(=O)c1sc(N)nc1C(C)(C)C	none (no result: INS promoter inh)
Cc1ccc(/C=C(\NC(=O)c2ccccc2)C(=O)OCc2ccccc2)cc1	Lmaj promast 63 | Lmaj promast 1uM inactive
CC(=O)Nc1ccc2nsnc2c1	none (no result: PTEN del growth, Lmaj promast, bCat KO growth, INS promoter inh, Autophagy HCS)
CC(=O)N=c1sc2cc(C)ccc2n1C	none (no result: INS promoter inh)
Cc1cccc(Cn2nnc3c2C(=O)c2ccccc2C3=O)c1	PTEN del growth 3.0, Lmaj promast 100.0, bCat KO growth 4.5 | Lmaj promast 1uM inactive
C=C(C)C1Cc2c(C)nn(-c3cccc4ccccc34)c2C1 (configuration not stated)	Lmaj promast 61.3 | Lmaj promast 1uM inactive
COc1ccc(/C(N)=N/OC(=O)Cc2cccs2)cc1OC	none
CN(C)CCCCOc1cccc(Br)c1	none
CN(C)CC/C=C1\c2cc(F)ccc2CSc2ccccc21	Lmaj promast 72 | Lmaj promast 1uM inactive
O=C(C1CCC(CNc2nc(=S)[nH]c3ccccc23)CC1)N1CCN(c2ccccn2)CC1 (configuration not stated)	Lmaj promast 99.5 | Lmaj promast 1uM inactive
COc1ccc(C(C)=O)cc1CSc1ncccn1	none (no result: PTEN del growth, bCat KO growth, INS promoter inh)
O=C(N/N=C/c1ccc(O)cc1)c1cccc(C(F)(F)F)c1	none
Cc1cc2nc(/N=C(\N)NC(=O)C(C)C)nc(C)c2cc1C	none (no result: PTEN del growth, Lmaj promast, bCat KO growth, INS promoter inh, Autophagy HCS)
O=C(COc1ccccc1)NC(=S)Nc1cccc(NC(=O)c2ccccc2Cl)c1	none (no result: INS promoter inh)
COc1ccc([N+](=O)[O-])cc1NC(=O)COC(=O)c1ccccc1O	none (no result: PTEN del growth, Lmaj promast, bCat KO growth, INS promoter inh, Autophagy HCS)
COc1ccc(N(CC(=O)Nc2ccc(F)c(Cl)c2)S(=O)(=O)c2c(C)noc2C)cc1	none
